Whole data set: some 16,000 sequences, median “Z-score” near -0.37, cut for the highest 2% near 3.1. The sample holds the highest values, similar sequences and a random draw of the others, so the mix is not that of the screen.

The assay relates to RBM10 RRM1-ZnF-RRM2 (GST-tagged construct). Description: RNAcompete 7-mer binding Z-score; higher = stronger binding preference. In a few lines: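 GST-tagged RBM10 constructs (20 pmol) and a designed pool of 241 399 RNAs up to 41 nt (1.5 nmol) were allowed to bind for 30 min at 4°C in 1 ml Hepes pH 7.8 buffer with glutathione Sepharose beads. After four 2-min washes at 4°C, bound RNA was identified by microarray hybridisation. Enrichment was scored per heptamer motif as a one-sided Z-score across the probes containing it.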
For UGGGUGC, the “RNAcompete 7-mer binding Z-score” value is 2.74.

For CGUGAGG, the “RNAcompete 7-mer binding Z-score” value turned out to be 1.73.

For UUACUGC, the “RNAcompete 7-mer binding Z-score” value was determined as -0.799.

As for CGUGCGA, the “RNAcompete 7-mer binding Z-score” value is -0.209.

For ACCAGGU, the “RNAcompete 7-mer binding Z-score” value is 0.399.

As to AGGAGGG, the “RNAcompete 7-mer binding Z-score” value turned out to be 3.31.

Turning to GGGAGUA, the “RNAcompete 7-mer binding Z-score” value turned out to be 2.34.

Regarding UGGUGGU, the “RNAcompete 7-mer binding Z-score” value was 2.37.

GGCGGGA: the “RNAcompete 7-mer binding Z-score” value stood at 3.23.

For the sequence UCAGUCA, the “RNAcompete 7-mer binding Z-score” value came out at -0.493.

As for GCAAGGU, the “RNAcompete 7-mer binding Z-score” value is 2.17.

With UGGUAGC, the “RNAcompete 7-mer binding Z-score” value was 1.01.

On to GUCUCCU, for which the “RNAcompete 7-mer binding Z-score” value was -0.694.

ACCUCUG: the “RNAcompete 7-mer binding Z-score” value amounted to -0.814.

Regarding GGCGGGC, the “RNAcompete 7-mer binding Z-score” value was 1.97.

As to GAGGGAU, the “RNAcompete 7-mer binding Z-score” value came to 3.31.

For the sequence AUGGGAC, the “RNAcompete 7-mer binding Z-score” value came to 2.47.

UAAGGGU: the “RNAcompete 7-mer binding Z-score” value was 3.54.

In the case of CUUACAA, the “RNAcompete 7-mer binding Z-score” value came to -0.785.

As to GGCUCAA, the “RNAcompete 7-mer binding Z-score” value is -0.122.

Consider AGCGGGU, for which the “RNAcompete 7-mer binding Z-score” value came to 3.01.

As to CAUAACU, the “RNAcompete 7-mer binding Z-score” value was -0.592.

For AAAUGGG, the “RNAcompete 7-mer binding Z-score” value turned out to be 4.04.

Take UGGCGGU: the “RNAcompete 7-mer binding Z-score” value is 1.54.

Take UGGGGUG: the “RNAcompete 7-mer binding Z-score” value came out at 4.14.

Regarding AAUGGCG, the “RNAcompete 7-mer binding Z-score” value came to 2.02.

Consider GAUAUGC, for which the “RNAcompete 7-mer binding Z-score” value was found to be -0.078.

Regarding UAGGGGC, the “RNAcompete 7-mer binding Z-score” value was 2.34.

GAAAUCG: the “RNAcompete 7-mer binding Z-score” value was 0.195.

For the sequence AAGUGGG, the “RNAcompete 7-mer binding Z-score” value amounted to 3.5.

With ACGGGUG, the “RNAcompete 7-mer binding Z-score” value was determined as 3.24.

Consider UAUGGAG, for which the “RNAcompete 7-mer binding Z-score” value turned out to be 1.68.

Regarding GUUGCCU, the “RNAcompete 7-mer binding Z-score” value was -0.613.

In the case of GGCCGCC, the “RNAcompete 7-mer binding Z-score” value was -0.683.

Regarding AGGGUCA, the “RNAcompete 7-mer binding Z-score” value was 1.51.

As to UGGGACG, the “RNAcompete 7-mer binding Z-score” value came out at 2.27.

In the case of CGGGUAA, the “RNAcompete 7-mer binding Z-score” value is 1.81.

Consider AAGCAGA, for which the “RNAcompete 7-mer binding Z-score” value is 0.672.

With CCGGUGC, the “RNAcompete 7-mer binding Z-score” value is -0.136.

Take AUGGGAU: the “RNAcompete 7-mer binding Z-score” value worked out at 3.25.

Turning to GCUGCGG, the “RNAcompete 7-mer binding Z-score” value was determined as 1.05.

For CUGGGGA, the “RNAcompete 7-mer binding Z-score” value came to 1.32.

In the case of GCAAGUG, the “RNAcompete 7-mer binding Z-score” value was 0.709.

For CAGCGGG, the “RNAcompete 7-mer binding Z-score” value was 2.5.

Take ACGGGGU: the “RNAcompete 7-mer binding Z-score” value was found to be 3.8.

Consider CGAGGGA, for which the “RNAcompete 7-mer binding Z-score” value was 3.11.

For CUCGGGA, the “RNAcompete 7-mer binding Z-score” value turned out to be 0.228.

Take CAUUCUC: the “RNAcompete 7-mer binding Z-score” value was found to be -0.857.

In the case of GUUGCCG, the “RNAcompete 7-mer binding Z-score” value was -0.216.

As to GGUAGGC, the “RNAcompete 7-mer binding Z-score” value was 2.65.

AGAAUGA: the “RNAcompete 7-mer binding Z-score” value was 0.275.

UGGUAGU: the “RNAcompete 7-mer binding Z-score” value was found to be 0.585.

On to UAAUAGG, for which the “RNAcompete 7-mer binding Z-score” value is 0.742.

Take GGUAGGA: the “RNAcompete 7-mer binding Z-score” value was 3.37.

With GGGGAUC, the “RNAcompete 7-mer binding Z-score” value amounted to 2.27.

Take GGAUCGC: the “RNAcompete 7-mer binding Z-score” value came to 0.538.

On to ACGGGGA, for which the “RNAcompete 7-mer binding Z-score” value came out at 2.84.

For the sequence AGGAGUG, the “RNAcompete 7-mer binding Z-score” value was found to be 2.8.

As to CUCGUUC, the “RNAcompete 7-mer binding Z-score” value was -0.61.

With ACAUGGA, the “RNAcompete 7-mer binding Z-score” value was 1.76.

With AUGGUGA, the “RNAcompete 7-mer binding Z-score” value was 2.09.

Turning to AUGCAUC, the “RNAcompete 7-mer binding Z-score” value was found to be -0.362.

As for AAAGGUU, the “RNAcompete 7-mer binding Z-score” value was determined as 3.09.

As to AAGGGGA, the “RNAcompete 7-mer binding Z-score” value is 4.44.

Take GUAAAAA: the “RNAcompete 7-mer binding Z-score” value is 0.253.

Regarding AGACCGG, the “RNAcompete 7-mer binding Z-score” value was determined as -0.366.

Turning to GAGUGUU, the “RNAcompete 7-mer binding Z-score” value came to 0.432.

Turning to GGGCUGC, the “RNAcompete 7-mer binding Z-score” value was determined as 1.14.

Take UAGGAAG: the “RNAcompete 7-mer binding Z-score” value was 1.94.

Take CAGAAGG: the “RNAcompete 7-mer binding Z-score” value was 2.37.

On to AAGGGGU, for which the “RNAcompete 7-mer binding Z-score” value came out at 4.33.

As for CCAUAGA, the “RNAcompete 7-mer binding Z-score” value was -0.464.

With AAUAUAC, the “RNAcompete 7-mer binding Z-score” value was -0.26.

Turning to CUAUGGG, the “RNAcompete 7-mer binding Z-score” value was determined as 1.08.

For CGCCUGG, the “RNAcompete 7-mer binding Z-score” value came to -0.482.

For UGGUGGC, the “RNAcompete 7-mer binding Z-score” value is 1.72.

For the sequence GAGGGGC, the “RNAcompete 7-mer binding Z-score” value was 2.44.

As for GGAAGGU, the “RNAcompete 7-mer binding Z-score” value is 3.94.

With CUCCGUC, the “RNAcompete 7-mer binding Z-score” value amounted to -0.894.

As to GCGGCUA, the “RNAcompete 7-mer binding Z-score” value is 0.21.

On to CAAAGGG, for which the “RNAcompete 7-mer binding Z-score” value came out at 2.78.

For the sequence GACGAGA, the “RNAcompete 7-mer binding Z-score” value came to 0.691.

In the case of CGAUGUU, the “RNAcompete 7-mer binding Z-score” value amounted to -0.657.

On to GGCAUGC, for which the “RNAcompete 7-mer binding Z-score” value was 0.228.

As for GGUGCCC, the “RNAcompete 7-mer binding Z-score” value came to 0.0495.

ACGGGGC: the “RNAcompete 7-mer binding Z-score” value came out at 2.37.

Turning to AACCACA, the “RNAcompete 7-mer binding Z-score” value is -0.275.

In the case of CGAGGUU, the “RNAcompete 7-mer binding Z-score” value was 0.727.

In the case of UGGUGAA, the “RNAcompete 7-mer binding Z-score” value worked out at 1.22.

UUGAGCA: the “RNAcompete 7-mer binding Z-score” value was -0.165.

Turning to AAGAAGA, the “RNAcompete 7-mer binding Z-score” value is 1.03.

On to UCCAGCC, for which the “RNAcompete 7-mer binding Z-score” value is -0.799.

Values taken from the supplement of paper PMC5499739.
